# High-throughput results: PubChem, Sanford-Burnham Center for Chemical Genomics
# A selection: hits, their analogues and other compounds. The true share with any hit is near 4%.
# HIF-2a block: inhibitors of HIF-2a | 786-0 RCC cells HIF-2a reporter, luciferase luminescence, overnight | AID 624352 | 360,000 compounds, 0.72% hits | inhibition, % at 18.8 µM;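 active means inhibition of the luminescence signal of 40% or more relative to plate controls, in a single-dose primary screen at 18.75 µM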
# TWEAK-Fn14 inh: TWEAK-Fn14 signaling inhibition | TWEAK-stimulated Fn14 reporter cells, luciferase luminescence, 8 h | inhibition, % at 10 µM | 360,000 compounds, 2% hits; in the data active means inhibition above about 50%
# CF NFkB inh: cystic fibrosis NF-kB activation inhibition. KKLEB NF-kB-GFP reporter, PAF-induced, GFP fluorescence overnight. inhibition, % at 5 µM. 360,000 compounds, 0.86% hits. AID 588850;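 active means at least 50% inhibition at 5 µM, scaled per plate between neutral and stimulator controls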;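 further: PAF is a Pseudomonas aeruginosa culture filtrate used as stimulus; plate controls were PAF-stimulated DMSO wells for no effect and unstimulated DMSO wells for full effect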
# TROY NFkB inh: TROY signaling inhibition; Q293 LMP1-TROYcd NF-kB luciferase reporter, 4 h; inhibition, % at 10 µM; 360,000 compounds, 0.98% hits;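 active means compounds whose plate-normalised and pattern-corrected inhibition of the luciferase reporter signal at the single screening dose is 50% or more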
# Peg3 prom inh: reduces Peg3 promoter-driven luciferase expression in HeLa; HeLa PEG-Prom luciferase reporter, luminescence, overnight; inhibition, % at 20 µM; 360,000 compounds, 1.7% hits;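 active means inhibition of at least 50% at 20 µM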
# KKLEB tox: counter-screen for CF NF-kB inhibitors: cytotoxicity. activity change (cytotoxicity), % at 5 µM. 360,000 compounds, 0.36% hits. KKLEB CF airway cells viability, ATPlite luminescence, overnight; active compounds read low; cells stimulated with P. aeruginosa culture filtrate. AID 602141;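 active means corrected activity change at or below -50% at 5 µM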
# Mdm2 MdmX conf: confirmation of inhibitors of human Mdm2/MdmX interaction, set 2. shares compounds with HIF-2a block. SaOS-2 split-luciferase Mdm2/MdmX complementation, luminescence. AID 504601. 740 compounds, 99% hits. inhibition, % at 8 µM;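 active means mean inhibition of the luminescence signal across two replicates at or above 26 percent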
# Target sequence (O15151 whole entry, looked up): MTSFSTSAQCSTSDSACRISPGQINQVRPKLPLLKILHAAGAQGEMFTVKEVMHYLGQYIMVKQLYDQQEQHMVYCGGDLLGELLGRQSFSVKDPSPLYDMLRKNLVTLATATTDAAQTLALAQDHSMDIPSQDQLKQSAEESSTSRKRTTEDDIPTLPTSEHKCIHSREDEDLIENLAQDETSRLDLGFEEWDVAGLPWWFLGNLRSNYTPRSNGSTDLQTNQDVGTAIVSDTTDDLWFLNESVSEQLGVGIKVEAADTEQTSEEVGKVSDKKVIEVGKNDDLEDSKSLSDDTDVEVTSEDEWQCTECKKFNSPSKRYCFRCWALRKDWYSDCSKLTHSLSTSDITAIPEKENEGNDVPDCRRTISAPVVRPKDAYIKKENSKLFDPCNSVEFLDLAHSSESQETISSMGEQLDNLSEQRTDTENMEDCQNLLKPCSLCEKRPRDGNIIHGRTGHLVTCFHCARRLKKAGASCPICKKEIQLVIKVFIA
# Target sequence (Q00987 whole entry, looked up): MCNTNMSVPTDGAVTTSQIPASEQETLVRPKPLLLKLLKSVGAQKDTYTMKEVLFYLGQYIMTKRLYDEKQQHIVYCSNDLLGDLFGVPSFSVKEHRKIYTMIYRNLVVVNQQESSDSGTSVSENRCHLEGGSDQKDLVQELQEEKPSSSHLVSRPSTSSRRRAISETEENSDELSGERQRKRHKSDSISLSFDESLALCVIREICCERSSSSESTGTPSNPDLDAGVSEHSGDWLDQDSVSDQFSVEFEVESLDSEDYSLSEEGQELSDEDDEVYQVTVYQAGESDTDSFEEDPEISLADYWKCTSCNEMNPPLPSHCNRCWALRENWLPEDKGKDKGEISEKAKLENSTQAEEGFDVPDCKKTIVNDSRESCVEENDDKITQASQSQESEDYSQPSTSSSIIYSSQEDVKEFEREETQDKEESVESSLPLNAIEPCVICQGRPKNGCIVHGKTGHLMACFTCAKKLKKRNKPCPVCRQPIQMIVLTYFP
# HIF-2a conf: confirmation of HIF-2a inhibitors; shares compounds with HIF-2a block; 786-0 RCC cells, HIF-2a luciferase reporter luminescence, overnight; inhibition, % at 18.8 µM; 1,800 compounds, 56% hits;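 active means mean inhibition across four replicates of at least 40 percent at the single tested concentration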
# HIF-1a cs: counter-screen for HIF-2a inhibitors: HIF-1a inhibition in MiaPaCa-2 cells | MiaPaCa-2 HIF-1a luciferase reporter, desferoxamine, overnight | inhibition, % at 18.8 µM | 1,800 compounds, 72% hits | shares compounds with HIF-2a block | AID 651589;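 active means mean inhibition of the reporter signal across four replicates at the single tested dose of 50% or more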
# * hit, by the source's call; x = no result shown.
SMILES,HIF-2a block,TWEAK-Fn14 inh,CF NFkB inh,TROY NFkB inh,Peg3 prom inh,KKLEB tox,HIF-2a conf,HIF-1a cs,others
C=C1C(=O)[C@]23C[C@H]1CCC2[C@]1(C)CCC[C@@](C)(C(=O)O)C1C[C@@H]3O (some centres not stated),87.7*,96.8*,92.6*,59.0*,99.4*,-82.8*,91.0*,104.2*,
FC(F)(F)c1cnc(NNC(=S)Nc2ccccc2)c(Cl)c1,45.3*,14.5,-1.5,7.0,22.8,7.7,60.8*,13.1,
CCSc1nnc(NC(=O)c2nc(S(=O)(=O)Cc3ccc(F)cc3)ncc2Cl)s1,87.9*,99.5*,91.7*,-2.3,107.0*,-97.2*,-29.3,96.7*,
Cc1csc(CNc2ncnc3ccc(-c4ccc5c(c4)OCO5)cc23)c1,15.1,17.0,20.1,3.9,12.5,1.6,x,x,
O=C1CCCCCN1Sc1ccccc1,44.3*,5.0,12.4,9.9,14.3,-5.0,30.8,8.4,
CCOC(=O)[C@]12CCCC=C1N(Cc1cccc3ccccc13)C(=O)[C@H](CC(=O)NCCc1ccccc1OC)C2,-22.7,17.9,x,21.7,x,x,x,x,
COc1cc2c(cc1OC)C(c1ccc(Br)cc1)N(C(=O)c1ccccc1C(=O)O)CC2 (configuration not stated),20.3,15.0,2.5,0.8,12.9,6.6,x,x,
CCOC(=O)C1CCCCN1C(=O)CCc1c(C)nc2cc(-c3ccccc3)nn2c1C (configuration not stated),74.9*,68.7*,-18.6,8.8,-36.8,3.4,85.1*,73.8*,
Nc1cccc2cc(S(=O)(=O)O)ccc12,6.5,3.9,7.2,7.3,13.9,3.9,x,x,
O=C(NNC(=S)Nc1ccc(Cl)c(Cl)c1)c1ccccn1,-166.5,-13.7,35.9,-11.6,18.1,-29.5,x,x,Mdm2 MdmX conf=85.0*
O=C1COC(c2ccccc2O)=NN1CCCl,-17.2,8.1,9.6,5.4,-14.0,-14.8,x,x,
O=C(CSc1ccc(-c2ccc(Br)cc2)nn1)NC1CCCC1,-14.4,-9.3,4.7,0.8,-4.4,-3.4,x,x,
COC(=O)COc1ccc(S(=O)(=O)NCCC2=CCCCC2)cc1Cl,56.6*,-5.5,-9.6,7.3,15.1,12.0,22.1,-9.3,
CN(C)c1ncnc2c1ncn2[C@H]1CN(Cc2ccco2)C[C@@H](CO)O1,6.4,-6.6,2.6,7.6,1.7,2.3,x,x,
Cc1ccc(SCCN2CCN(CC(C)C)CCC2=O)cc1,-124.3,13.1,8.5,-23.9,-94.6,13.5,x,x,
COc1ccc(C(=O)O/N=C(\N)Cc2ccc(Cl)cc2)cc1OC,61.9*,72.1*,11.9,13.3,113.2*,-13.6,4.5,-68.5,
O=C(NCC(=O)N1CCN(c2ccccc2)CC1)c1cccs1,-67.4,0.0,-21.9,-20.2,-54.0,3.3,x,x,
COc1ccc(-c2oc3ncnc(NCCN4CCOCC4)c3c2-c2ccc(OC)cc2)cc1,46.6*,33.0,35.7,15.6,51.0*,-31.4,30.2,89.8*,
O=C(CN1CCN(C(=O)C2CC2)CC1)Nc1cc(C(F)(F)F)cc(C(F)(F)F)c1,7.8,-0.1,2.2,11.0,13.4,10.2,x,x,
COc1ccc(CCNCCN2CCOCC2)cc1,11.9,-0.7,3.8,-2.9,13.5,-5.5,x,x,
Cc1ccc2nc(-c3ccco3)c(CC3CCCCC3)n2c1,-46.6,5.0,23.1,-3.7,-35.0,-10.4,x,x,
Cc1ccc(C2=[N+]([O-])C3(CCCCC3=O)N(O)C2(C)C)cc1 (configuration not stated),43.7*,0.6,7.2,6.7,3.4,-10.9,21.3,15.1,
CC(C)C[C@H]1CNC(=S)N1C[C@H]1CCCN1C[C@H](Cc1ccc(O)cc1)N1C[C@H](CC(C)C)N(CC2CCCCCC2)C1=S,-3.8,19.7,42.2,12.4,19.4,-9.2,x,x,
Cc1ccccc1/C=N/Nc1nc2ccccc2[nH]1,-262.9,7.4,-23.1,-29.2,-234.2,6.0,x,x,
CCn1c(C)cc(C(=O)CN2C(=O)c3ccccc3S2(=O)=O)c1C,72.7*,92.9*,17.8,82.5*,80.0*,12.2,87.8*,77.0*,
SMILES,HIF-2a block,TWEAK-Fn14 inh,CF NFkB inh,TROY NFkB inh,Peg3 prom inh,KKLEB tox,HIF-2a conf,HIF-1a cs,others
CCc1nnc(NC(=O)c2nc(S(=O)(=O)Cc3cccc(C)c3)ncc2Cl)s1,84.6*,97.0*,89.7*,46.2,108.6*,-89.7*,x,x,Mdm2 MdmX conf=102.7*
COc1ccc(C(C)(C)C)cc1NC(=O)CCc1c(C)noc1C,-3.8,-7.0,16.2,0.3,-3.5,-13.4,x,x,
Cc1ccc(Nc2c(-c3ccccn3)nc3cc(C)ccn23)cc1,-14.1,-1.6,43.4,0.7,39.4,-33.0,x,x,Mdm2 MdmX conf=88.2*
C#CCOCCOCCOCCNc1nc(N2CCN(C(=O)[C@H](C)n3cc(CCC(=O)O)nn3)CC2)nc(N2CCN(C(=O)[C@H](Cc3ccc(O)cc3)n3cc(CCO)nn3)CC2)n1,0.3,18.2,-10.9,4.4,0.3,2.5,x,x,
COC(=O)CSc1nnc(-c2sc3ccccc3c2Cl)o1,90.5*,63.6*,0.4,34.9,7.6,7.7,95.2*,69.0*,
O=C(CCCN1C(=O)S/C(=C\c2ccccc2)C1=O)NNC(=O)c1ccccc1O,90.5*,34.6,13.5,23.9,18.0,-4.8,89.6*,97.2*,
COc1ccc(C(=O)O/N=C(\N)Cc2ccc(Cl)c(Cl)c2)cc1OC,87.9*,92.4*,44.7,-2.7,104.2*,-23.5,1.0,-80.9,
Cc1ccc(C=Nc2ccccc2C(N)=O)o1,8.9,-6.5,8.9,-12.3,-13.6,-6.6,x,x,
CCC1(C(=O)OC)CCc2c(cc(OC)c3ccccc23)C1=O (configuration not stated),54.9*,-6.1,26.1,27.7,3.9,-6.1,-2.3,-20.0,
CC1(C(=O)NS(=O)(=O)c2cccc(Cl)c2)CCN1C(=O)Cc1ccsc1 (configuration not stated),8.0,-12.4,13.3,-7.1,-0.5,-4.9,x,x,
CSc1nnc(NC(=O)c2nc(S(=O)(=O)Cc3cccc(C)c3)ncc2Cl)s1,72.9*,94.3*,90.5*,46.2,101.3*,-50.2*,33.3,107.4*,Mdm2 MdmX conf=103.0*
COc1ccc(-c2cc(-c3ccccc3)c(C#N)c(S(C)=O)n2)cc1 (configuration not stated),75.5*,11.8,12.7,-19.9,113.7*,-27.6,31.2,97.5*,
